Screens (PubChem BioAssay)
This is a sample that favours compounds with a hit; in the whole collection about 2.3% have one here.
POLI inh: qHTS for Inhibitors of Polymerase Iota; DNA polymerase iota (Homo sapiens), Q9UNA4; Pol iota fluorescent replication assay, 10 min; Potency, µM (series often up to 115 µM), for inactives: top-dose activity, negative = inhibition, actives largely listed as inhibitors; 1% of 390,000 active; AID 588590, 2011
Target sequence (Q9UNA4 whole entry, looked up): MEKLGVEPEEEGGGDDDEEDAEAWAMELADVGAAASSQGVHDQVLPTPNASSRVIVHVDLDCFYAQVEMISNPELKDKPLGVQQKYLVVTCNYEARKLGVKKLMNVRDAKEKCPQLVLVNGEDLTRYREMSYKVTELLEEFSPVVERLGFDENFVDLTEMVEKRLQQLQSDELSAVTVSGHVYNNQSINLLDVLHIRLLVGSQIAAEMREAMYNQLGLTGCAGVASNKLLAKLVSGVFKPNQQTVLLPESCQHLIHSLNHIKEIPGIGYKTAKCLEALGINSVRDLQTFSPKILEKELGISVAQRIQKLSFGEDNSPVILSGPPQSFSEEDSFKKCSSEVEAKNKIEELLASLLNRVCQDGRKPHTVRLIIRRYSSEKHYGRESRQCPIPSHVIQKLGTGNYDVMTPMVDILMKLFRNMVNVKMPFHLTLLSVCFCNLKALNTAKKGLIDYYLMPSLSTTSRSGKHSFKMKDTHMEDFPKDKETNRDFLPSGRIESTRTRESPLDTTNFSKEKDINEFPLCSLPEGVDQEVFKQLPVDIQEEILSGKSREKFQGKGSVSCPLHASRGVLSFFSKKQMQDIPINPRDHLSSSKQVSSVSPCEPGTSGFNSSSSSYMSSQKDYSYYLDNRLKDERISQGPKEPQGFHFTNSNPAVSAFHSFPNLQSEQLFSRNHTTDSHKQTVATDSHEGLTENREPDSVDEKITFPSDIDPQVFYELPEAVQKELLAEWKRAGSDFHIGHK
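Fluorescent replication assay read twice, at 0 min and 10 min after adding 50 nM (final) substrate. Enzyme (10 nM) and compounds were first incubated 15 min at room temperature; enzyme-free buffer wells were negative controls.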
WRN helicase inh: qHTS for Inhibitors of WRN Helicase | WRN helicase unwinding, fluorescent forked duplex, kinetic | 0.46% of 360,000 active | Bifunctional 3'-5' exonuclease/ATP-dependent helicase WRN (Homo sapiens), Q14191 | Potency, µM (highest dose often 114 µM), inactives show at the highest dose activity change, negative = inhibition, actives largely listed as inhibitors | AID 651768, 2012; also: % is scaled to controls: 0 for no effect and ±100 for the full control effect; nearly all actives have a fitted effect of over 55% in size
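WRN at 20 nM final was preincubated with compound for 15 min at room temperature; reaction started with 100 nM forked duplex oligonucleotide carrying fluorophore and quencher plus 2 mM ATP (final). Unwinding followed kinetically by red fluorescence (ex 525/em 598 nm).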
Pol beta inh: qHTS Assay for Inhibitors of DNA Polymerase Beta; Pol beta primer extension/strand displacement, fluorescence kinetic; Potency, µM (series often up to 114 µM), inactives show at the top dose activity change, negative = inhibition, most hits filed as inhibitors; 1.3% of 340,000 active; AID 485314, 2010; also: % is scaled to controls: 0 for no effect and ±100 for the full control effect
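Pol beta (10 nM) and compounds were preincubated 15 min at room temperature, then 50 nM substrate (final) started primer extension/strand displacement. Reads were taken at 0 and 10 min; concentration-response data were fitted to a four-parameter Hill equation.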
Pol kappa inh: qHTS for Inhibitors of Polymerase Kappa. DNA polymerase kappa (Homo sapiens), Q9UBT6. purified Pol kappa, fluorescent DNA synthesis assay, 10 min. Potency, µM (top dose mostly 107 µM), without a hit: at the highest dose activity, negative = inhibition, hits mostly inhibitors. 0.53% of 400,000 active; also: % is scaled to controls: 0 for no effect and ±100 for the full control effect
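50 nM final substrate added after 15 min RT preincubation of 10 nM Pol kappa with compound; fluorescence read at 0 and 10 min.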
Pol eta inh: qHTS for Inhibitors of Polymerase Eta | DNA polymerase eta (Homo sapiens), Q9Y253 | recombinant Pol eta, fluorescent DNA replication assay | Potency, µM (series often up to 114 µM), for inactives: at the top dose activity change, negative = inhibition, usual class: inhibitors | 1.2% of 390,000 active | AID 588591, 2011; also: % is scaled to controls: 0 for no effect and ±100 for the full control effect
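Pol eta (10 nM) was preincubated with compounds for 15 min at room temperature, after which fluorescent replication substrate (50 nM final) was added to start the reaction. Fluorescence was read kinetically at 0 and 10 min.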
* = called active by the depositor; ? = inconclusive; / = no result given; ! = not active in a repeat; [ ] = dose if it differs, or a comment. Calls follow the shape of the dose curve; as a rule, active = well fitted curve in the direction sought with a large enough effect; inconclusive = small, poorly fitted or top-dose-only effect, or another doubt; inactive = no such curve, though single readings can be large; an effect the other way counts as inactive or inconclusive. Potency is read from the fitted curve at half-maximal effect.

SMILES	POLI inh	WRN helicase inh	Pol beta inh	Pol kappa inh	Pol eta inh
CC(C)Oc1ccc(/C(O)=C2/C(=O)C(=O)N(Cc3cccnc3)C2c2ccco2)cc1 (stereo unspecified)	?	-10%	32µM*	-7%	3%
Cc1ccc(OCC(=O)Nc2ccc3nc(SCC(=O)N4CCOCC4)sc3c2)cc1C	34%	/	-9%	-2%	-22%
CN(C)c1ccc(/C=C/c2cc(/C=C/c3ccc(N(C)C)cc3)c3ccccc3n2)cc1	?	/	/	-4%	/
COc1cccc(NC(=O)Cn2c(=O)n(CCc3cccc(C)c3)c(=O)c3ccccc32)c1	89µM*	/	-16%	-27%	-6%
O=C(NCc1ccco1)c1c(F)c(F)c(F)c(C(=O)NCc2ccco2)c1F	-17%	-33%	?	?	45µM*
Cc1cccc(NC(=O)Cn2cc(C(=O)c3ccco3)c3ccccc32)c1C	?	/	?	-39%	79µM*
Cc1ccc2c(=O)c3ccccc3n(CCCN)c2c1C	/	/	/	7.9µM*!	/
Brc1cccc[n+]1CCCCCC[n+]1ccccc1Br	4%	/	/	7%	/
CCCN(CC(=O)Nc1ccccc1C)C(=O)Cc1c[nH]c2ccccc12	4%	3%	/	2%	-8%
CCCOc1ccc(/C=C2\SC(N)=NC2=O)cc1OC	?	-7%	56µM*	3%	-18%
CCN(CC)c1cc(C)c2cc(NC(=O)c3ccccc3Cl)ccc2n1	-1%	/	19%	-24%	-22%
CSc1cccc(NC(=O)Cn2nnc(C(=O)NCCc3ccccc3)c2N)c1	79µM*	/	25µM*	-5%[60.1 µM]	-21%
COc1ccccc1-c1cc2nc(C)cc(C)n2n1	41%	-5%	89µM*	0%	-20%
CCCOC(=O)CSC1=C(C#N)C(c2ccccc2OCC)C(C#N)C(=O)N1 (stereo unspecified)	?	-14%	?	-9%	7%
CC#C[C@]1(O)CC[C@H]2C3CCC4=CC(=O)CCC4=C3[C@@H](c3ccc(N(C)C)cc3)C[C@@]21C (stereo partly specified)	?	/	-4%[57.1 µM]	6%[19.4 µM]	4%[57.1 µM]
Cc1ccc(-c2nnc(SCC(=O)Nc3sc(C)c(C)c3C#N)n2C)cc1	9%	-24%	22µM*	-7%	?
CCn1c(C)nc2cc(C(=O)N/N=C/c3cccc(O)c3O)ccc21	25µM*	-15%[57.1 µM]	?	?	-23%
O=S(=O)(Nc1nc2ccc(S(=O)(=O)N3CCCC3)cc2s1)c1ccc(F)cc1	?	-2%	-2%	-28%	89µM*
COc1cccc(C(C[N+](=O)[O-])c2c(C)[nH]n(-c3ccccc3)c2=O)c1 (stereo unspecified)	2.5µM*	-26%	27%	-4%	-11%
CCCCSc1nnc2c(n1)OC(c1ccc(Br)s1)N(C(C)=O)c1ccccc1-2 (stereo unspecified)	-4%	/	-29%	-8%	-19%
CCc1ccc(C(=O)c2cn(CC(=O)Nc3cc(OC)cc(OC)c3)c3ccc(CC)cc3c2=O)cc1	18%	/	-8%	-13%	-9%
Cc1c([N+](=O)[O-])cc(C(=O)Oc2ccc(Br)cc2C(=S)N2CCCCC2)cc1[N+](=O)[O-]	89µM*	-15%	5%	-13%	?
O=C(/C=C/c1ccco1)Oc1cccc2cccnc12	?	-3%[57.1 µM]	?	-10%	-25%
O=C(N/N=C/C=C/c1ccco1)c1ccccc1Cl	?	-5%[11.6 µM]	1%	79µM*	-5%
CCn1c(=NC(=O)c2cccc(N3C(=O)CCC3=O)c2)sc2c(C)ccc(OC)c21	6%	-9%	34%	-7%	-5%
C#CCOCCOCCOCCNc1nc(N2CCN(C(=O)CCCCCCCCCCNC(=O)[C@@H](CCSC)n3cc(CCO)nn3)CC2)nc(N2CCN(C(=O)CCCCCCCCCCNC(=O)[C@H](CO)n3cc(CCCCCN)nn3)CC2)n1	-13%	50µM*	/	1%	?
CCCCCCCCCCCC(=O)NC(Cc1ccc(OC)c([N+](=O)[O-])c1)C(=O)O (stereo unspecified)	21%	-14%	9%	-7%	-17%
